# Laboratory results from PubChem BioAssay (NCI).
# Compounds without any hit were thinned out: in the full panel of roughly 83,000, 20% have a hit.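 A percent growth of 40 corresponds to 60% growth inhibition; 0 means no net growth; -100 means all cells died. Active threshold: below 10.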 A number with no mark means an inactive call. The source made the active and inactive calls.
# Tested on: CAKI-1 renal
# Experiment: NCI-60 one-dose screen, 48 h (100 = growth as untreated, 0 = no growth, -100 = all killed)
# Conditions: 10 µM unless noted
row,Structure (SMILES),growth
1,NC(=O)CNc1ccc([As]=[As]c2ccc(NCC(N)=O)cc2)cc1 (configuration not stated),12.5%
2,C/C(=C\c1ccn(-c2ccc(N)cc2)n1)[C@@H]1C[C@@H]2O[C@]2(C)CCC[C@H](C)[C@H](O)[C@@H](C)C(=O)C(C)(C)[C@@H](O)CC(=O)O1,43.2%
3,CC1(C)N=C(N)N=C(N)N1c1ccc(OCCCNC(=O)Nc2ccc(S(=O)(=O)F)cc2)c(Cl)c1,92.1%
4,c1ccc(COc2ccc3[nH]cc(CCN(Cc4ccccc4)Cc4ccccc4)c3c2)cc1,71.8%
5,O=[As](O)(O)c1ccccc1[As](=O)(O)O,94.5%
6,C1CCC([PH+](C2CCCCC2)C2CCCCC2[PH+](C2CCCCC2)C2CCCCC2)CC1.[Au].[CH-]1CCCCC1CC1CCCC[N-]1 (configuration not stated),-31.3% (active)
7,CCCC(=O)O[C@@H]1C[C@H]2C[C@@H](O[C@@H]3O[C@@H](C)[C@@H](O)[C@@H](O)[C@H]3OC)C[C@@H](C[C@@H](C)/C=C/C=C\C[C@@H]3O[C@@H](C[C@@H]3C)[C@@H](O)C[C@H]3C[C@@]1(O)C(=O)O3)O2,60.9%
8,CC[S][Hg][Cl],89.7%
9,COc1cccc2c1c(C(=O)c1ccco1)cn2Cc1ccc(F)cc1,184%
10,CC(=O)c1ccc(C(=O)NCC2CCC3(CC2)OOC2(CCCCC2)OO3)cc1,-29.9% (active)
11,O=C(N/N=C/c1ccc(N(CCCl)CCCl)cc1)c1cccc2ccccc12,80.5%
12,O=C(CCCCCNC1=CC(=O)c2ccccc2C1=O)NCCC[Te]c1ccccc1,-55.8% (active)
